Sampled rows, rich in hits. Any-hit rate of the full collection: about 21%.
MRP resist rev: reversal of MRP1-mediated doxorubicin resistance, primary screen, H69AR cells, doxorubicin co-treatment; hit rate 0.04% among 85,000; H69AR cells + 2 uM doxorubicin, CellTiter-Glo, 72 h; differential viability (reversal), % at 10 µM;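 active means viability drop by adding the cancer drug above about 55%, with treated viability meeting a 40% cutoff, limit read from the data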;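 further: viability without doxorubicin minus viability with 2 µM doxorubicin for each compound; larger differential means the compound sensitizes cells more to doxorubicin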
MRP1 act: H69AR viability gain despite doxorubicin, primary screen, MRP-1 activator project, H69AR cells, CellTiter-Glo; viability rescue; AID 799, 2007; viability increase, % at 10 µM; hit rate 0.61% among 140,000;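 active means viability gain under doxorubicin at or above a set limit, the compound median plus 3 SD, cut at about 4.7% in these data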;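 further: MRP-1 overexpressing cells given doxorubicin 25 µM after compound pretreatment; 18-22 h compound pretreatment then 72 h with doxorubicin before readout; 0% = doxorubicin-only wells and 100% = vehicle-treated cells without doxorubicin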
CYP2C9 act: human CYP2C9 activators, primary screen, biochemical, luminescence; AID 1024, 2008; recombinant CYP2C9, luciferin-H conversion; active compounds read high; factor 1 = untreated enzyme, 0 = blocked; Cytochrome P450 2C9 (Homo sapiens), P11712; hit rate 1.4% among 96,000; activation factor at 5 µM;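 active means activation factor of 2 or more for CYP2C9 at a 5 µM dose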;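 further: 0 = sulfaphenazole-blocked wells and 1 = vehicle-only wells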
CYP2C19 act: human CYP2C19 activators, primary screen, biochemical, luminescence; Cytochrome P450 2C19 (Homo sapiens), P33261; recombinant CYP2C19, luciferin-H EGE luminescence; active compounds read high; 0 = fully inhibited enzyme, 1 = untreated enzyme; activation factor at 5 µM; 96,000 tested, under 10 active;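 active means activation factor of at least 2 at 5 µM in the primary screen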;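 further: 0 = wells with 2.5 mM tranylcypromine and 1 = vehicle-only wells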
Target sequence (P33261 whole entry, looked up): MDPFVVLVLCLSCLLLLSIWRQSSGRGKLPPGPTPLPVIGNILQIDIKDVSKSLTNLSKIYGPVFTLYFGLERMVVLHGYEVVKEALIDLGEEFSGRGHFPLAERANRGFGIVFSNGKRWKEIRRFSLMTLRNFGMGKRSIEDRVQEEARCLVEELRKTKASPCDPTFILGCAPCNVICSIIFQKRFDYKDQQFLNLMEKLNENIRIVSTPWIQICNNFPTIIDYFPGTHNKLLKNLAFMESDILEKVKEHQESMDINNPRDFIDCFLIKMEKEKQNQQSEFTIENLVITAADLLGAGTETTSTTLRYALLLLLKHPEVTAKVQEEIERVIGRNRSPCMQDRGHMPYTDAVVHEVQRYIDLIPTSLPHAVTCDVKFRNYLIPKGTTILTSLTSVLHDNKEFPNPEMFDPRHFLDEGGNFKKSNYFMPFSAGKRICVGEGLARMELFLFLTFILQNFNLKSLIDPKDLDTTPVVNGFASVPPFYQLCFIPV
CYP2C19 inhib: blockers of cytochrome P450 2C19 activity – biochemical, luminescence, ADME assay, primary screen. P33261. CYP2C19 Supersomes, luciferin-H EGE luminescence, 30 min. inhibition, % at 5 µM. hit rate 21% among 96,000;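 active means CYP2C19 inhibition above a set limit at 5 µM in the primary screen, cut at about 50% in these data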;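 further: plate controls were negative control wells for no effect and 2.5 mM tranylcypromine positive control for full effect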
CYP2C9 inhib: blockers of cytochrome P450 2C9 activity – biochemical, luminescence, ADME assay, primary screen; P11712; CYP2C9 Supersomes, luciferin-H conversion; inhibition, % at 5 µM; hit rate 20% among 96,000;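 active means blocking of liver enzyme CYP2C9 beyond about 50% at 5 µM, limit read from the data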
The depositor's hits bear a star; / = no result shown.

SMILES	MRP resist rev	MRP1 act	CYP2C9 act	CYP2C19 act	CYP2C19 inhib	CYP2C9 inhib
COc1ccc2c(CC(=O)NC3CCCc4ccccc43)coc2c1 (stereo not drawn)	/	-1	/	/	/	/
O=C(NCc1ccccc1F)C1CCCN(C(=O)NC2CCCCC2)C1 (stereo not drawn)	2	-1	1	1	-3	-1
Cc1ccc(C(c2nnnn2Cc2cccs2)N2CCN(C(=O)c3ccco3)CC2)cc1 (stereo not drawn)	-25	-1	0.5	0.3	71*	48
Cc1cc2nc(SCCOC(=O)Nc3ccc(Cl)cc3)nc(C)c2cc1C	/	1	1	0.8	16	0
c1ccc2cc(OCc3nc4ccccc4[nH]3)ccc2c1	13	3	/	/	/	/
CCOC(=O)c1c(NC(=O)CN2CCCCC2)sc2c1CCN(C(=O)OCC)C2	7	-5	0.5	0.3	65*	47
CO/N=C/NC(=O)NOCc1ncc(C(F)(F)F)cc1Cl	4	-2	1.2	0.6	39	-18
COc1ccccc1N1C(=O)c2cccc3c(C(=O)O)ccc(c23)C1=O	-19	1	1.1	0.9	6	-5
Cc1ccc2nc(-c3ccccn3)cc(C(=O)N3CCN(c4ncccn4)CC3)c2c1	13	-1	0.5	0.8	20	54*
COc1ccc(CCNC(=O)COc2ccc(S(=O)(=O)NC3CCCCC3)cc2Cl)cc1OC	/	2	/	/	/	/
CCOC(=O)/C(C#N)=C1/SC(CC)C(=O)N1c1ccc(C)cc1 (stereo not drawn)	2	0	0.4	0.1	91*	55*
O=C(NCC1CCCCC1)c1ccco1	3	-1	0.7	0.3	66*	30
CC(C)n1nnnc1SCC(=O)c1ccc2c(c1)OCCO2	-3	-1	1	0.4	63*	4
CCCCCOc1ccc(CSC(=N)N)cc1[N+](=O)[O-]	/	-5	0.7	0.6	37	30
COc1ccc2cc(CN(CC3COCCO3)S(=O)(=O)c3ccc(Cl)cc3)c(=O)[nH]c2c1 (stereo not drawn)	-7	-6	0.4	0.8	22	60*
CC1CCCC(C)N1C(=O)Cc1ccccc1 (stereo not drawn)	9	0	0.6	0.2	76*	41
S=C(NCCc1ccc(Cl)cc1)Nc1ccc(Cl)cc1Cl	/	-5	/	/	/	/
Cc1cc(NC(=O)c2sccc2C)n(-c2cccc(Cl)c2)n1	10	-2	0.5	0	96*	52*
CCn1nnc(-c2ccccc2NC(=O)c2cnccn2)n1	-1	/	/	/	/	/
O=C(c1cc(-c2ccncc2)nc2ccccc12)N1CCN(S(=O)(=O)/C=C/c2ccccc2)CC1	17	-5	0.2	0.4	58*	80*
CN1CCN(C(=O)c2cc3sccc3n2CC(=O)c2ccccc2)CC1	-5	-4	1.1	0.8	16	-6
Cc1cccc(OCC(=O)NCC(=O)n2nc(C)cc2C)c1	13	0	2.1*	0.4	61*	-114
CCCOc1ccc(CC(=O)NNC(=S)Nc2ccccc2)cc1Br	1	-2	/	/	/	/
Cc1c(C)n(C(=O)CSc2nccn2C)c2ccccc12	-8	-1	1.2	0.2	79*	-16
CC(=O)c1c(C(C)=O)c(C)n(-c2ccc(N)c(C)c2)c1C	-20	-1	0.6	0.7	25	42
SMILES	MRP resist rev	MRP1 act	CYP2C9 act	CYP2C19 act	CYP2C19 inhib	CYP2C9 inhib
Cc1cc2occ(CC(=O)OCC(=O)Nc3sc4c(c3C#N)CCC(C)C4)c2cc1C (stereo not drawn)	/	-2	/	/	/	/
COc1ccc(S(=O)(=O)Nc2ccccc2OC)cc1NC(=O)Cc1cccs1	/	-1	/	/	/	/
COc1ccc(OC)c(S(=O)(=O)Nc2ccc(C(C)=O)cc2)c1	2	0	0.6	0.5	47	44
CCOC(=O)N1CCN(C(=O)COc2cccc3c2CCN(Cc2ccc(F)cc2)C3=O)CC1	/	-1	/	/	/	/
COCCn1c(C)cc(C2=NNC(=Nc3ccccc3F)SC2)c1C	9	-2	0.6	0.5	53*	38
COc1ccc(CNc2nc(-c3cccnc3)nn2C(=O)c2ccco2)cc1	10	-2	0.5	0.6	41	53*
CCOC(=O)CC1=CC(C)(CC(=O)OCC)C(C#N)(C#N)C(N)=C1C#N (stereo not drawn)	-3	-2	0.2	0.8	21	79*
COc1cc(/C=C2\SC(=S)N(Nc3ncc(C(F)(F)F)cc3Cl)C2=O)ccc1O	/	-1	0.5	0.5	54*	52*
CCCCOC(=O)C1=C(C)Nc2ncnn2C1c1cc(OC)ccc1OC (stereo not drawn)	0	-4	0.4	0.8	24	58*
COc1ccc(Oc2nnnn2-c2ccccc2)cc1	12	-4	/	/	/	/
Cn1cc(C(=O)N2CCN(C(=O)c3ccco3)CC2)c2c3ccccc3n(C)c2c1=O	/	-1	0.9	1.1	-11	8
COc1ccc(/C=N/NC(=O)CSc2n[nH]c(=O)[nH]c2=O)cc1	/	2	/	/	/	/
O=C1OC(Cc2ccccn2)C(=O)C1=C1SCCS1 (stereo not drawn)	/	-1	/	/	/	/
Cc1noc(/C=C/N(C)C)c1S(=O)(=O)N(C)CC(=O)NC1CCCCC1	/	1	0.4	0.6	39	62*
O=C1CC(C(F)(F)C(F)(F)C(F)(F)C(F)F)=Nc2ccccc2N1	-13	-1	0.8	0.4	60*	20
CCOc1ccccc1NC(=O)c1ccccc1-c1nc(-c2ccccc2OC)no1	2	-1	0.4	0.6	39	63*
Cc1ccc(CCNC(=O)CN2CCN(Cc3ccccc3F)C2=O)cc1	-5	1	0.2	0.5	48	81*
CCCC(=O)NC(=S)Nc1ccccc1C(=O)OC	/	-3	0.7	0.4	59*	28
O=C(CCCOc1ccc(Cl)cc1Cl)N1CCCc2ccccc21	/	0	0.6	0.7	32	36
CCS(=O)(=O)N1CCC(NC(=O)C2CCCCC2)CC1	0	-3	1.1	1.1	-11	-6
Cc1cc(Oc2nc3c(C)cccn3c(=O)c2/C=C(\C#N)S(=O)(=O)c2ccc(Cl)cc2)ccc1Cl	/	-5	/	/	/	/
CC1CCN(c2c(NCc3ccc(C(=O)N4CCN(C5CCCCC5)CC4)cc3)c(=O)c2=O)CC1	/	0	/	/	/	/
COc1cccc(/C=N/n2c(N)c(S(=O)(=O)c3cccs3)c3nc4ccccc4nc32)c1	/	0	0.9	1	3	8
